{
  "source": "PubChem BioAssay AID2284058",
  "about": "(EPA ToxCast)",
  "note": "Calls of active or inactive are those of the source. How the source made its calls: active means hit-call score of the fitted dose curve at least 0.9, where 1 is the maximum; inactive means score below 0.9.",
  "data": [
    {"target": "CYP2C9, CYP2C9 (gene 1559) (UniProt P11712)", "sequence (P11712 whole entry, looked up)": "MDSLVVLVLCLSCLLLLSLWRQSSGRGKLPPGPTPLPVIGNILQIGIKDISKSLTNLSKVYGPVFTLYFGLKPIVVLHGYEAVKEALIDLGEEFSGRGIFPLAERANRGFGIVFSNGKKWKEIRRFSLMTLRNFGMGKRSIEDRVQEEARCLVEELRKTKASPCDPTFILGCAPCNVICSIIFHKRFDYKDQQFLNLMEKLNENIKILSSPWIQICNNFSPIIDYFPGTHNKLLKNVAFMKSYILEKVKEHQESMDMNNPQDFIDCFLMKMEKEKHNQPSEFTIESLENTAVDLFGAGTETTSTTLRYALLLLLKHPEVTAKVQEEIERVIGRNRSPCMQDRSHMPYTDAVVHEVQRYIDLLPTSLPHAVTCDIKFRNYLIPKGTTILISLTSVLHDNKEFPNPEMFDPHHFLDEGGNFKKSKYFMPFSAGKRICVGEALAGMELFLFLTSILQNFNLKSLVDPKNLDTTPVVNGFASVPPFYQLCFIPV", "assay": "ERF_FR_ADME_hCYP2C9: Eurofins (ERF) CYP450-related Enzyme Activity (ADME) Assay for CYP2C9", "protocol": "ERF_FR_ADME_hCYP2C9 is a biochemical, single-readout assay that uses extracted gene-proteins in a cell-free assay. Measurements were taken 0.66 hour after chemical dosing in a 96-well plate. See CYP2C9 inhibition (recombinant, MFC substrate).ERF_FR_ADME_hCYP2C9 is an assay component calculated from the ERF_FR_ADME_hCYP2C9 assay. It is designed to measure enzyme activity using a type of enzyme reporter as detected by fluorescence intensity of HFC with fluorimetry technology.Data from the assay component ERF_FR_ADME_hCYP2C9 was analyzed at the assay endpoint, ERF_FR_ADME_hCYP2C9, in the positive analysis fitting direction relative to acetonitrile as the negative control and baseline of activity. Using a type of enzyme reporter, loss-of-signal activity can be used to understand changes in enzymatic activity as they relate to gene CYP2C9. To generalize the intended target to other relatable targets, this assay endpoint is annotated to the cyp intended target family, where the subfamily is steroidogenesis-related.\nHuman cells are incubated for 15 minutes at 37C with Diclofenac as substrate and Sulfaphenazole as control inhibitor. Test Sample Requirements: Minimum for 1) Screen: 25 ul of 10 mM stock -OR- 1 mg (pre-weighed) for 10 uM final testing. 2) Dose Response: 60 ul of 10 mM stock -OR- 1 mg (pre-weighed). […]", "values": [
      {"smiles": "O=C(/C=C/c1ccc(O)cc1)CC(=O)/C=C/c1ccc(O)cc1", "AC50": "502 nM (active)"}
    ]}
  ]
}
